Reference: the supplement of paper PMC11417369
± gives the standard deviation of the averaged measurements. In all, about 25,000 sequences were measured (“ln(normalized median fluorescence intensity)”: median about 7.9, highest 2% from about 11 on). What follows is part of a selection rich in the highest values, with near analogues and random picks from the rest.

Tested on: PfAP2-I AP2 domain 3 (GST-tagged)
Assay: gcPBM binding intensity (ln(normalized median fluorescence intensity)); higher = stronger DNA binding
In short: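 Binding intensity is the highest Masliner-normalised natural-log median intensity over replicate spots in either probe orientation. To obtain it, GST-tagged P. falciparum DNA-binding domains made in E. coli were incubated for 1 h on an Agilent 4 × 180k array of primer-extended double-stranded 36-bp intergenic genomic probes plus negative controls. Detection used Alexa488 anti-GST antibody with scanning at 488 nm.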

| Sequence | gcPBM binding intensity (ln) |
| --- | --- |
| CTTGAAAAAATAAAAACACACAATGTGTTTTTGAAT [CACACA_site3283] | 7.42 ± 0.68 |
| TCTTTTTTTTCTTTTTTTTTATTTAAATATCAAGTA [CACACA_negctrl_site1354] | 7.59 ± 0.34 |
| TATTTTTATTATATGGTGCATATATACATACATATA | 10.7 ± 0.79 |
| TTATATCAAGGGAATGCATGCATATCGTTTTGTATT [TGCATGCA_site327] | 7.68 ± 0.88 |
| TGGTTTATTTATTAAGTGCATAAATGCAATATATAT | 10.6 ± 0.44 |
| TCTTTCAATATTAATGCATGTTAATAATAAATTTTA [TGCATGCA_site448] | 7.96 ± 0.57 |
| ACTAAACGAATAAATTGTACAAAGAAATATATTCAT [XGTACX_site6766] | 7.83 ± 0.54 |
| GAAATAAATATAATATATATATATATATATATATGT [TGCATGCA_negctrl_site216] | 8.25 ± 0.38 |
| AATATAAAAATGCACACACACAAAAAAAAAAAAAAA [CACACA_site6546] | 9.03 ± 0.16 |
| AAAATTTCTTTTTTTTGTACATATATAATAATATAT [XGTACX_site7107] | 7.82 ± 0.39 |
| CATTTATATAAAGAATGTACACACAGAAATGCACAC [XGTACX_site4718] | 10.2 ± 0.2 |
| ACAAATCTAAGATAGTGTACATTTATATATATATAT [XGTACX_site8740] | 9.4 ± 0.24 |
| AGTAATTATTTTAGAGTGCATAGTTTTTTAATAAAT | 9.54 ± 0.18 |
| TATAAGTAGATAAGGGTGCACAATATAAATATATAG | 11.55 ± 0.021 |
| ATATTACACATATATGCACACATTGTAGTTATTTAT [CACACA_site8843] | 9.34 ± 0.26 |
| AGGAAATTTTTTTTTTTTTTTTTTTTTTTTTTTTAC [TGCATGCA_negctrl_site170] | 7.5 ± 0.56 |
| GTATTATATATATAGGTGCATATATATATATAAATA [GTGCAC_site9787] | 10.6 ± 0.33 |
| ACAAAAAAATAAGGTGCACACAAAAAAAAAAAAAAA [CACACA_site8171] | 10.7 ± 0.76 |
| TTATACAGGACAATAGTGCACATAAATATATGTATA | 11.2 ± 0.51 |
| ATTTAAATACAAAATTGTACTTTTCTATATTTAACA [XGTACX_site6146] | 7.79 ± 0.41 |
| AAAGCACCCAGGCACACACACAAAGGAAAAGAAAAA [CACACA_site232] | 7.95 ± 0.49 |

| Sequence | gcPBM binding intensity (ln) |
| --- | --- |
| TGTTGGCAGGTGAATGCATGCATATAAGTCTATCTG [TGCATGCA_site781] | 8.02 ± 1.1 |
| ATTTATTTGAAGAATTGTACTAAATTATATAGCGGT [XGTACX_site4998] | 7.94 ± 0.49 |
| TTTATATTATTATATCTTATTAATTATTTATCATTT [TGCATGCA_negctrl_site73] | 7.28 ± 0.58 |
| ATATTTTATATAATAGTGCAAATAATATTAAATAAT | 10.8 ± 0.37 |
| TAATTATTTTAAAAAGTGCATTAAAAGATATTAAAT [GTGCAC_site9694] | 11.4 ± 0.56 |
| ATTTATATATATATAGGTACACATATTTATATATAA [XGTACX_site8487] | 7.58 ± 0.41 |
| ATTAATAAAAAATTTTAAAAAATAAATAAAATAAAA [TGCATGCA_negctrl_site113] | 7.58 ± 0.42 |
| ATAAAAAGAAATCCAATACACACCTTCAAAATGGGT [CACACA_site1622] | 7.71 ± 0.72 |
| TAAATTTTAATATGCACACAAAATGTTATATTAAAA [CACACA_site4366] | 9.13 ± 0.35 |
| AATAAATAAATAAGTACACACATATAAATATAAATA [CACACA_site6271] | 7.91 ± 0.25 |
| TATATAATAATTTAGAGTACTGATAAAATATTCCAT [XGTACX_site6200] | 7.55 ± 0.47 |
| TATTTATTTTTTTTTGTGCACTTAATATAATCTTAC | 11.07 ± 0.042 |
| TCAACATTTAAAAATAGTACTCATAAACCTTTCGAA [XGTACX_site4111] | 7.42 ± 0.46 |
| AAACACACACACAAATGTACATATATATATATATTT [XGTACX_site5090] | 7.92 ± 0.51 |
| TATAAATCTATAAATGCACACAAGGGAAGAAAAACG [CACACA_site2965] | 9.46 ± 0.26 |
| AATTTATATAATTTTGTGCACAATATTCATGTATAT | 11 ± 0.14 |
| GTAATTAAAATATATACACACAAAGGCTATTAAATA [CACACA_site1011] | 7.68 ± 0.52 |
| ATATTTTGTTTTATAGTGCACATGGGCATATATTAA [GTGCAC_site9435] | 11 ± 0.32 |
| ATTTATATTAAAAGTGTGCACTTTTTTTTTTTTTTT | 9.77 ± 0.085 |
| CATGCCTTTAAAAAGGTGCAAACATTTTCACAAACA | 10.4 ± 0.35 |
